# Screening results as filed in PubChem BioAssay.
# In the library only some 7.5% were active in any assay of this set; here they are far more common.
# FLuc counter: inhibits or activates purified firefly luciferase, miR-21 counter-screen; P08659; purified FLuc, Km substrates, luminescence inhibition; Potency, µM (series often up to 57.5 µM), without a hit: at the highest dose activity change, negative = inhibition, actives largely listed as inhibitors; 360,000 tested, 6.9% active;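 further: plate controls were vehicle for no effect and reference inhibitor for full effect; nearly all actives have a fitted effect of over 55% in size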
# Target sequence (P08659 whole entry, looked up): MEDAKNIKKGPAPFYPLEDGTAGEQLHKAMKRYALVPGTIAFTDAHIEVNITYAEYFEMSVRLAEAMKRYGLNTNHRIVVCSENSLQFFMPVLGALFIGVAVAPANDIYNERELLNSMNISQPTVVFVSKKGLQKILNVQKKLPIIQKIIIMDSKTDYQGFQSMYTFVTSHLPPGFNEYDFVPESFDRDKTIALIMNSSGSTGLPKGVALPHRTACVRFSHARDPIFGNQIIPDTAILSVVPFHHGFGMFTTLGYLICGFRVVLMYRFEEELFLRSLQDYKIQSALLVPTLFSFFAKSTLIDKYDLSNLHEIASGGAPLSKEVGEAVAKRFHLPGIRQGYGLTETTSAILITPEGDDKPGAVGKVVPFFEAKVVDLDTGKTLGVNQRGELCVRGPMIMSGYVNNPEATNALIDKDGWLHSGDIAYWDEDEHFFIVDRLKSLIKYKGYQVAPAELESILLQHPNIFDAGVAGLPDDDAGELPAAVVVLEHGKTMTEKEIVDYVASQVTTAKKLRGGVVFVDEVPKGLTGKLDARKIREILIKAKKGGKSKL
#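 Biochemical qHTS of compounds, final roughly 60 µM downward over six points, against 10 nM purified firefly luciferase using Km concentrations of substrates (10 uM D-luciferin, 10 uM ATP) in Tris acetate pH 7.5 buffer; luminescence output.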
# Rab9 prom act: activators of Rab9 promoter | Huh7 Rab9 promoter-luciferase reporter, luminescence, 24 h | Potency, µM (series often up to 9.22 µM), inactives show top-dose activation, negative = inhibition, most hits filed as activators | 320,000 tested, 2.8% active | AID 485297; further: % of control where 0% means no effect; nearly all actives have a fitted effect of over 60% in size
#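 Luminescence from Amplite-detected luciferase (10 minutes, ambient) reports Rab9 promoter activation. Before that, stable Rab9-luciferase Huh7 cells (1500/well, reduced-serum OP-MEM I plus 10% FBS) were exposed to compound for 24 hours at 37C.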
# SMN2 splice enh: SMN2 splice variant enhancement; HEK293 SMN2-luciferase splicing reporter, luminescence, 30-36 h; Potency, µM (top dose mostly 46.1 µM), for inactives: at the highest dose activity change, positive = activation, hits mostly activators; 210,000 tested, 2.8% active; further: % of control where 0% means no effect; nearly all actives have a fitted effect of over 55% in size
#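 HEK293 cells carry an SMN2 […]–luciferase reporter in which exon 7 inclusion puts luciferase in frame. Cells were plated 10-12 h before compound addition, then incubated 30-36 h at 37C. ONE-Glo luminescence was read; sodium butyrate at 4.5 mM final served as control.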
# KinaseGlo FLuc: Kinase-Glo luciferase inhibition (counter-screen); Q27757; Kinase-Glo luciferase, ATP luminescence, 8 min; Potency, µM (titrated, usually from 38.3 µM), for inactives: at the highest dose activity change, negative = inhibition, actives largely listed as inhibitors; 200,000 tested, 0.28% active; further: on the % scale 0 is the no-effect control and ±100 the full control effect; nearly all actives have a fitted effect of over 60% in size
#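 Substrate mix (final 50 mM imidazole pH 7.2, 50 mM KCl, 7 mM MgCl2, 10 uM ATP, 0.01% Tween 20, 0.05% BSA) plus pin-tool compound, then Kinase-Glo detection mix; 8 min ambient, luminescence read.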
# NPC1 prom act: NPC1 promoter activation; Huh7 NPC1 promoter luciferase reporter, 24 h; Potency, µM (highest dose often 9.22 µM), for inactives: at the top dose activation, usual class: activators; 320,000 tested, 2.4% active; AID 485313; further: % of control where 0% means no effect; nearly all actives have a fitted effect of over 60% in size
#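 Luciferase expression driven by the NPC1 promoter was measured in stably transfected Huh7 cells after a 24 h compound incubation, using a luciferase reagent and a luminescence read.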
# ELG1 genotoxic: genotoxicity induction in ELG1-luciferase HEK293T cells; HEK293T ELG1-luciferase reporter, luminescence, 16 h; Potency, µM (titrated, usually from 46 µM), without a hit: top-dose activity change, positive = activation, hits mostly activators; 330,000 tested, 1.3% active; AID 504466; further: % of control where 0% means no effect; nearly all actives have a fitted effect of over 60% in size
#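 HEK293T cells expressing luciferase-tagged ELG1 were exposed to compound or DMSO vehicle for 16 hr at 37 °C and 5% CO2. Luciferase activity was then measured with ONE-Glo after 30 min at room temperature.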
# Starred values were filed as active, the others as inactive; ? = inconclusive; · = no result shown; [ ] = remark or other dose. The call rests on the fitted dose curve; in most records, active means well fitted curve in the direction sought with a large enough effect; inconclusive means small, poorly fitted or top-dose-only effect, or another doubt; inactive means no such curve, though single readings can be large; an effect the other way counts as inactive or inconclusive. Potency means the concentration at half of the fitted maximal effect.
SMILES,FLuc counter,Rab9 prom act,SMN2 splice enh,KinaseGlo FLuc,NPC1 prom act,ELG1 genotoxic
O=C(CC1Nc2ccccc2NC1=O)c1ccccc1 (stereo not given),3µM*,2.5µM*,13µM*,?,?,9.2µM*
COc1ccc(C(=O)N2CCN(Cc3ccccc3)CC2)cc1[N+](=O)[O-],1%,-4%,·,·,0%,-7%
O=C(CN1CCN(C(=O)c2ccc(-c3nc4ccccc4s3)o2)CC1)Nc1ccc(F)cc1,17µM*,25%,·,·,21%,-5%
COc1ccc(N2C(S)=C(C#N)C(=O)NC2c2ccc(OC)c(OC)c2)cc1 (stereo not given),?,-5%,·,0%,-7%,6%
CSc1ccccc1C(=O)Nc1ccc2c(c1)OCCO2,?,·,5%,-13%,·,·
CCOC(=O)c1sc(NC(=O)c2cncc(Br)c2)nc1C,2.1µM*,17%,4.5µM*,-3%,-14%,18µM*
O=C(NCCSc1ccccc1)c1ccccc1,?,2.5µM*,11µM*,-6%,2.5µM*,?
CN(C)S(=O)(=O)c1cccc(C(=O)Nc2ccc(C(=O)Nc3cccc(S(N)(=O)=O)c3)cc2)c1,·,·,·,·,·,-1%
Cc1c(C)n(CCc2ccccc2)c2ncnc(NCCCO)c12,11µM*,1.6µM*,·,·,1.8µM*,?
Cc1nc(C(=O)Nc2ccccc2)sc1C(=O)Nc1ccccc1,13µM*,3.5µM*,·,·,3.5µM*,19%
COc1ccc(Cl)cc1NC(=O)CN1C(=O)COc2ccc(S(=O)(=O)NC3CCCC3)cc21,1%,·,·,·,·,·
CC(C)Cc1csc(NC(=O)C(C)C)c1C(=O)O,4%,0%,·,·,-1%,-6%
COC(=O)c1cc2oc3ccccc3c2n1Cc1c(F)cccc1Cl,-10%,·,8%,·,·,·
CC(=O)N1CC=CC1(C)C(=O)NCC1CC1 (stereo not given),·,·,11µM*,-6%,·,·
COCc1cc(=O)n2c(-c3ccc(C)cc3)n[nH]c2n1,9.5µM*,3%,?,1%,19%,11%
Cc1ccc(NC(=O)CCn2c(=S)oc3ccccc32)cc1F,1%,3%,·,·,-8%,12%
Cc1ccc(-n2[nH]c(C)c(/C=N/NC(=O)c3ccc(O)cc3O)c2=O)cc1,0.43µM*,4%,·,·,23%,?
COc1cccc(/C=N/Nc2nn3cnnc3c3ccccc23)c1,11µM*,16%,-4%,3.5µM*,25%,8%
Cn1c(=O)c2c(-c3ccccc3)n3c(c2n(C)c1=O)C(c1cccc([N+](=O)[O-])c1)Nc1ccccc1-3 (stereo not given),1%,·,·,·,·,·
CCS(=O)(=O)N1CCc2nc(-c3ccccc3)sc2C1,4.8µM*,1.1µM*,·,·,0.63µM*,?
C=CCN1C(=O)S/C(=C/c2ccsc2)C1=O,19µM*,16%,-7%,-6%,2%,?
Cc1ccc2cc3c(N)c(C(=O)N4CC(=O)Nc5ccccc54)sc3nc2c1,-14%,-4%,2%,-3%,-13%,26%
COc1ccc2oc(=O)c(C(=O)N3CCN(C(=O)c4ccccc4)CC3)cc2c1,0%,-4%,·,·,-1%,-2%
CCCNC(=O)COCc1cc(-c2ccc3c(c2)OCO3)on1,?,15%,·,·,17%,13%
CC1Cc2cc(/C(O)=C3/C(=O)C(=O)N(CCCn4ccnc4)C3c3ccco3)ccc2O1 (stereo not given),15µM*,2.8µM*,-14%,2%,?,?
SMILES,FLuc counter,Rab9 prom act,SMN2 splice enh,KinaseGlo FLuc,NPC1 prom act,ELG1 genotoxic
Cc1cc2ncc(-c3ncc(C(F)(F)F)cc3Cl)cn2n1,1.3µM*,0.4µM*,1.3µM*,-14%,0.71µM*,?
O=C(NCc1ccc(F)cc1)c1cnn2ccccc12,12µM*,2µM*,13µM*,-4%,3.2µM*,?
COc1ccc(-c2noc(CCC(=O)Nc3ccc4c(c3)OCCO4)n2)cc1,17µM*,1%,-18%,16%,0%,15%
CN1CCN(C(=O)COCc2cc(-c3ccc4c(c3)OCO4)on2)CC1,-18%,14%,·,·,2%,9%
Cc1ccccc1NC(=O)c1ccc2c(c1)OCCO2,1%[2.3 µM],?,?,-5%,?,?
CCOC(=O)c1cc(C)n(CC2CCC(C(=O)Nc3ccc(C(C)=O)cc3)CC2)c1C (stereo not given),-4%,·,·,·,·,·
O=[N+]([O-])c1ccc(-c2cnc3ccccc3n2)cc1,?,?,·,·,3.2µM*,?
Cc1c(NC(=O)/C=C/c2cn(-c3ccccc3)nc2-c2ccccc2)c(=O)n(-c2ccccc2)n1C,21µM*,-1%,-10%,-6%,1%,-10%
CN(C)/C=N/c1nc2ccc3c(c2s1)CCCC3,6µM*,3.5µM*,14µM*,1%,2.5µM*,?
O=c1[nH]cnc2c1sc1nc(-c3ccccc3)c3c(c12)CCCC3,-4%,-6%,-13%,-1%,0%,-1%
COC(=O)c1cccc(OC(N)=O)c1,-1%,-2%,-1%,10%,-1%,0%
Cc1noc(C(=O)Nc2ccc(Cl)cc2)c1Cl,0%,5%,·,·,-1%,0%
CC1CCN(C(=O)CSc2nnc(-c3ccco3)o2)CC1,-14%,-7%,-7%,12%,2%,12%
Cc1cc(C=NCCCO)c(C)n1-c1cc(Cl)ccc1Cl,3%,-1%,-19%,1%,-7%,2%
O=C(Nc1cccc(-c2cn3c(n2)SCC3)c1)c1ccc2ccccc2n1,3µM*,0.4µM*,13µM*,0%,0.28µM*,?
COc1ccc2cc(C(=O)N/N=C/c3sc4ccccc4c3O)ccc2c1,13µM*,-14%,-106%,-5%,-3%,?
O=C(NC1CCCCCC1)c1c(O)c2ccccc2[nH]c1=O,2.7µM*,?,3%,-7%,1µM*,?
O=C(NCC1CCCO1)C1CCN(C(=O)c2ccc(Cl)cc2)CC1 (stereo not given),2%,-19%,-16%,-3%,0%,2%
O=C(OCc1cc(=O)n2c(n1)sc1ccccc12)c1ccc(O)cc1,?,18%,20µM*,-2%,9%,?
O=C(CCCOc1ccccc1)N1CCN(S(=O)(=O)c2ccccc2)CC1,·,16%,·,·,-2%,-1%
Cc1cc(C(=O)CSc2nc(N)cc(N)n2)c(C)n1C1CC1,-4%,-4%,-14%,10%,-2%,-12%
CCOC(=O)Nc1ccc(Oc2ccccc2)cc1,13µM*,?,7%,-2%,?,18µM*
O=C(Nc1nnc(-c2ccccc2F)s1)Nc1ccccc1F,6%,2µM*,?,2%,?,11%
N/C(=N\OC(=O)C(c1ccccc1)c1ccccc1)c1cccnc1,0%,-2%,-6%,0%,1%,1%
Nc1n[nH]c(N)c1N=Nc1ccc(Cl)cc1Cl,13µM*,3%,·,2%,17%,?
Clc1cccc(NCc2cn3cccnc3n2)c1,-11%,27%,14%,0%,23%,15%
CC(C)c1cnc2c(c1SCc1cccc(F)c1)c(=O)n(C)c(=O)n2C,2%,·,·,·,·,·
COc1ccc(NC(=O)C2(c3cccs3)CCOCC2)cc1Cl,1%,·,·,·,·,·
